In PubChem BioAssay AID1159580 (chemical genetic matrix, 2015):
“And” between values parts separate entries of the source, which are not always exact repeats. Equal values may be shown once. The campaign covered roughly 5,500 compounds. About 2,000 (36%) were called active. Inconclusive results (about 18%) are left out. Rule as the data show it: active = normalized growth mostly below about 0.91 (no sharp cut-off); inconclusive = no clear call, values can overlap the other calls; inactive = mostly above about 0.92. Some of the results follow.

Assay: chemical genetic growth profiling, strain panel (AID 1159580);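 also: tested at 20 µM; growth read once vehicle control cultures reached saturation at 30 °C; 1 = growth at the plate median or of vehicle wells; lower values mean less growth of the strain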
Conditions: S. cerevisiae deletion strains, growth OD

Measured: normalized growth

COc1ccc2c(c1)[C@]13CCCC[C@H]1[C@H](C2)N(C)CC3
inactive: locus YAL021C, strain ccr4, stronger effect = lower value 0.94 | locus YAL026C, strain drs2, stronger effect = lower value 1 | locus YAL030W, strain snc1, stronger effect = lower value 0.971 | locus YBL061C, strain skt5, stronger effect = lower value 0.981 | locus YBR009C, strain hhf1, stronger effect = lower value 0.988 | locus YBR021W, strain FUR4, stronger effect = lower value 1.01 | locus YBR023C, strain chs3, stronger effect = lower value 0.99 | locus YBR171W, strain sec66, stronger effect = lower value 0.933 | locus YBR229C, strain ROT2, stronger effect = lower value 1.01 | locus YBR231C, strain swc5, stronger effect = lower value 0.937 | locus YBR279W, strain paf1, stronger effect = lower value 0.998 | locus YCL011C, strain gbp2, stronger effect = lower value 0.991 | locus YCL016C, strain dcc1, stronger effect = lower value 1.03 | locus YCL029C, strain bik1, stronger effect = lower value 0.988 | locus YCL061C, strain MRC1, stronger effect = lower value 0.968 | locus YCL069W, strain vba3, stronger effect = lower value 0.995 | locus YCR088W, strain abp1, stronger effect = lower value 0.952 | locus YDL005C, strain med2, stronger effect = lower value 0.97 | locus YDL035C, strain GPR1, stronger effect = lower value 1.04 | locus YDL040C, strain nat1, stronger effect = lower value 0.962 | locus YDL074C, strain BRE1, stronger effect = lower value 0.993 | locus YDL101C, strain DUN1, stronger effect = lower value 1 | locus YDL134C, strain PPH21, stronger effect = lower value 1.03 | locus YDL185W, strain tfp1, stronger effect = lower value 0.989 | locus YDL192W, strain arf1, stronger effect = lower value 0.995 | locus YDR001C, strain nth1, stronger effect = lower value 0.951 | locus YDR069C, strain doa4, stronger effect = lower value 0.943 | locus YDR101C, strain arx1, stronger effect = lower value 0.999 | locus YDR137W, strain rgp1, stronger effect = lower value 0.999 | locus YDR150W, strain NUM1, stronger effect = lower value 1.01 | locus YDR159W, strain sac3, stronger effect = lower value 0.955 | locus YDR162C, strain NBP2, stronger effect = lower value 1.01 | locus YDR195W, strain ref2 0.926 | locus YDR297W, strain sur2, stronger effect = lower value 0.98 | locus YDR318W, strain mcm21, stronger effect = lower value 0.988 | locus YDR334W, strain swr1, stronger effect = lower value 0.909 | locus YDR335W, strain msn5, stronger effect = lower value 0.949 | locus YDR388W, stronger effect = lower value 0.993 | locus YDR392W, strain spt3, stronger effect = lower value 1.03 | locus YDR502C, strain sam2, stronger effect = lower value 0.992 | locus YEL003W, strain gim4, stronger effect = lower value 0.966 | locus YEL037C, strain rad23, stronger effect = lower value 0.975 | locus YEL061C, strain CIN8 (second series), stronger effect = lower value 0.96 | locus YEL061C, strain CIN8, stronger effect = lower value 1.01 | locus YER015W, strain faa2, stronger effect = lower value 0.961 | locus YER016W, strain bim1, stronger effect = lower value 1 | locus YER110C, stronger effect = lower value 0.996 | locus YER111C, strain swi4, stronger effect = lower value 0.978 | locus YER155C, strain BEM2 (second series), stronger effect = lower value 0.886 | locus YER155C, strain BEM2, stronger effect = lower value 1 | locus YER167W, strain BCK2, stronger effect = lower value 1.01 | locus YFR010W, strain ubp6, stronger effect = lower value 0.95 | locus YGL078C, strain dbp3, stronger effect = lower value 0.993 | locus YGL086W, strain mad1, stronger effect = lower value 0.993 | locus YGL167C, strain pmr1, stronger effect = lower value 0.946 | locus YGL173C, strain kem1, stronger effect = lower value 1 | locus YGL227W, strain vid30, stronger effect = lower value 0.965 | locus YGL240W, strain doc1, stronger effect = lower value 0.948 | locus YGL248W, strain PDE1, stronger effect = lower value 0.995 | locus YGL253W, strain hxk2, stronger effect = lower value 0.998 | locus YGR078C, strain PAC10, stronger effect = lower value 0.996 | locus YGR135W, strain pre9, stronger effect = lower value 0.964 | locus YGR229C, strain SMI1, stronger effect = lower value 1.02 | locus YGR252W, strain gcn5, stronger effect = lower value 0.973 | locus YHR013C, strain ard1, stronger effect = lower value 0.991 | locus YHR027C, strain rpn1, stronger effect = lower value 0.985 | locus YHR030C, strain SLT2, stronger effect = lower value 1.01 and 1.03 | locus YHR079C, strain IRE1 (second series), stronger effect = lower value 0.984 | locus YHR079C, strain IRE1, stronger effect = lower value 1.03 | locus YHR094C, strain hxt1, stronger effect = lower value 0.987 | locus YHR129C, strain ARP1, stronger effect = lower value 1.01 | locus YHR142W, strain chs7, stronger effect = lower value 0.987 | locus YHR200W, strain rpn10, stronger effect = lower value 0.996 | locus YIL066C, strain RNR3, stronger effect = lower value 1.01 | locus YIL073C, strain SPO22, stronger effect = lower value 0.976 | locus YIL125W, strain kgd1, stronger effect = lower value 0.987 | locus YIR030C, strain dcg1, stronger effect = lower value 0.999 | locus YJL092W, strain hpr5, stronger effect = lower value 0.962 | locus YJL095W, strain BCK1 (second series), stronger effect = lower value 0.978 | locus YJL095W, strain BCK1, stronger effect = lower value 0.966 and 1.04 | locus YJL115W, strain asf1, stronger effect = lower value 0.95 | locus YJL129C, strain trk1, stronger effect = lower value 0.932 | locus YJL134W, strain LCB3, stronger effect = lower value 0.999 | locus YJL154C, strain vps35, stronger effect = lower value 0.954 | locus YJL164C, strain tpk1, stronger effect = lower value 1.02 | locus YJL166W, strain qcr8, stronger effect = lower value 0.929 | locus YJL168C, strain set2, stronger effect = lower value 0.99 | locus YJL187C, strain SWE1 (second series), stronger effect = lower value 0.994 | locus YJR043C, strain POL32, stronger effect = lower value 1.04 | locus YJR066W, strain TOR1, stronger effect = lower value 0.984 | locus YJR075W, strain HOC1, stronger effect = lower value 0.983 | locus YKL009W, strain mrt4, stronger effect = lower value 0.99 | locus YKL068W, stronger effect = lower value 0.993 | locus YKL085W, strain MDH1 (second series), stronger effect = lower value 0.984 | locus YKL085W, strain MDH1, stronger effect = lower value 0.984 | locus YKL160W, strain elf1, stronger effect = lower value 0.97 | locus YKR001C, strain vps1, stronger effect = lower value 0.997 | locus YKR026C, strain gcn3, stronger effect = lower value 0.966 | locus YKR091W, strain srl3, stronger effect = lower value 0.966 | locus YLL001W, strain dnm1, stronger effect = lower value 0.926 | locus YLL026W, stronger effect = lower value 0.986 | locus YLL041C, strain sdh2, stronger effect = lower value 0.97 | locus YLR027C, strain aat2, stronger effect = lower value 0.966 | locus YLR039C, strain RIC1, stronger effect = lower value 1.1 | locus YLR058C, strain SHM2, stronger effect = lower value 0.996 | locus YLR102C, strain apc9, stronger effect = lower value 0.976 | locus YLR113W, strain HOG1, stronger effect = lower value 1.05 | locus YLR221C, strain rsa3, stronger effect = lower value 1.01 | locus YLR258W, strain gsy2, stronger effect = lower value 0.997 | locus YLR262C, strain YPT6 (second series), stronger effect = lower value 0.954 | locus YLR262C, strain YPT6, stronger effect = lower value 1.08 | locus YLR268W, strain sec22, stronger effect = lower value 0.988 | locus YLR320W, strain mms22, stronger effect = lower value 1 | locus YLR330W, strain CHS5, stronger effect = lower value 1.01 | locus YLR342W, strain FKS1 (second series), stronger effect = lower value 0.997 | locus YLR342W, strain FKS1, stronger effect = lower value 0.946 | locus YLR357W, strain rsc2, stronger effect = lower value 0.958 | locus YLR370C, strain arc18, stronger effect = lower value 0.989 | locus YLR371W, strain rom2, stronger effect = lower value 0.993 | locus YLR384C, strain iki3, stronger effect = lower value 0.956 | locus YLR418C, strain cdc73, stronger effect = lower value 0.957 | locus YML016C, strain PPZ1, stronger effect = lower value 1.01 | locus YML032C, strain rad52, stronger effect = lower value 0.997 | locus YML120C, strain ndi1, stronger effect = lower value 0.973 | locus YML124C, strain tub3, stronger effect = lower value 0.997 | locus YMR058W, strain fet3, stronger effect = lower value 0.974 | locus YMR078C, strain ctf18, stronger effect = lower value 0.982 | locus YMR125W, strain sto1, stronger effect = lower value 0.917 | locus YMR129W, stronger effect = lower value 0.985 | locus YMR205C, strain PFK2, stronger effect = lower value 0.953 | locus YMR223W, strain ubp8, stronger effect = lower value 0.965 | locus YMR231W, strain pep5, stronger effect = lower value 0.965 | locus YMR307W, strain GAS1, stronger effect = lower value 1.09 | locus YNL067W, strain RPL9B, stronger effect = lower value 0.99 | locus YNL071W, strain lat1, stronger effect = lower value 0.982 | locus YNL153C, strain GIM3, stronger effect = lower value 0.981 | locus YNL183C, strain NPR1, stronger effect = lower value 0.997 | locus YNL209W, strain ssb2, stronger effect = lower value 0.99 | locus YNL233W, strain BNI4, stronger effect = lower value 0.982 | locus YNL248C, strain rpa49, stronger effect = lower value 0.987 | locus YNL250W, strain rad50, stronger effect = lower value 1.01 | locus YNL271C, strain bni1, stronger effect = lower value 0.994 | locus YNL298W, strain CLA4, stronger effect = lower value 0.991 | locus YNL307C, strain MCK1, stronger effect = lower value 0.979 | locus YNL322C, strain KRE1 (second series), stronger effect = lower value 0.93 | locus YNR049C, strain mso1, stronger effect = lower value 0.976 | locus YNR052C, strain pop2, stronger effect = lower value 0.992 | locus YOL012C, strain htz1 0.734 | locus YOL147C, strain pex11, stronger effect = lower value 0.989 | locus YOR001W, strain rrp6, stronger effect = lower value 0.953 | locus YOR061W, strain CKA2, stronger effect = lower value 1.02 | locus YOR069W, strain VPS5, stronger effect = lower value 1.01 | locus YOR070C, strain gyp1, stronger effect = lower value 0.987 | locus YOR080W, strain dia2, stronger effect = lower value 0.945 | locus YOR083W, strain WHI5, stronger effect = lower value 0.947 | locus YOR106W, strain vam3, stronger effect = lower value 0.939 | locus YOR136W, strain idh2, stronger effect = lower value 0.99 | locus YOR144C, strain elg1, stronger effect = lower value 0.99 | locus YOR184W, strain ser1, stronger effect = lower value 0.99 | locus YOR231W, strain MKK1, stronger effect = lower value 1.04 | locus YOR265W, strain rbl2, stronger effect = lower value 0.967 | locus YOR270C, strain vph1, stronger effect = lower value 0.966 | locus YOR290C, strain snf2, stronger effect = lower value 1.01 | locus YOR316C, strain cot1, stronger effect = lower value 0.991 | locus YPL051W, strain arl3, stronger effect = lower value 0.985 | locus YPL078C, strain atp4, stronger effect = lower value 0.933 | locus YPL106C, strain sse1, stronger effect = lower value 0.944 | locus YPL240C, strain hsp82, stronger effect = lower value 0.967 | locus YPL256C, strain CLN2, stronger effect = lower value 1.03 | locus YPR119W, strain clb2, stronger effect = lower value 0.981 | locus YPR141C, strain kar3, stronger effect = lower value 0.98 | locus YPR163C, strain tif3, stronger effect = lower value 1 | locus YPR167C, strain met16, stronger effect = lower value 0.987 | strain wtn01, stronger effect = lower value 0.986
